Hits are enriched below; roughly 4.4% of the tested compounds scored in any of these assays.
PfHsp90 yeast 2: growth inhibition of PfHsp90-expressing yeast, primary screen, antimalarial PfHsp90 inhibitor project, S. cerevisiae, BacTiter-Glo luminescence, single point, set 2 | BacTiter-Glo ATP, 48 h; yeast lacking PDR1 and PDR3 efflux regulators | inhibition, % at 9.4 µM | 310,000 compounds, 0.32% hits | AID 504621, 2011;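 active = every replicate shows inhibition above about 80%, whatever the replicate mean, limit read from the data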;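 also: 0% = DMSO neutral controls and 100% = 20 µM radicicol positive controls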
TIM10 inh: growth inhibitors of isogenic TIM10 control yeast, primary screen, counter-screen for tim10-1 yeast inhibitor project, luminescence, uHTS; S. cerevisiae TIM10 strain growth, BacTiter-Glo luminescence, 24 h; inhibition, % at 10 µM; 330,000 compounds, 1.4% hits; AID 463195, 2010;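 active = inhibition of 40% or more at the single tested concentration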;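 also: wild-type TIM10 isogenic control strain grown at permissive 25 °C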
SKKanGAS inh: S. pyogenes SKKanGAS growth inhibitors in kanamycin, primary screen, streptokinase expression inhibitor project, SKKanGAS strain, BacTiter-Glo luminescence; 6 h; inhibition, % at 7.5 µM; 300,000 compounds, 1.3% hits; AID 1662, 2009;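 active = mean replicate score, as percent of positive control median, at least 50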;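 also: strain carries kanamycin resistance gene driven by streptokinase promoter and grows in 40 µg/ml kanamycin; loss of luminescence reflects streptokinase promoter inhibition or plain growth inhibition; 0% = median of DMSO wells and 100% = positive control at its reference dose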
tim10-1 inh: growth inhibitors of tim10-1 mutant yeast, primary screen, luminescence, uHTS; inhibition, % at 20 µM; S. cerevisiae tim10-1 ts strain growth, BacTiter-Glo, 24 h; 330,000 compounds, 2.2% hits;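 active = inhibition of at least 40%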;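 also: mutant grown at 25 °C; 0% = DMSO wells with yeast and 100% = wells holding no yeast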
tim23-1 inh: growth inhibitors of tim23-1 mutant yeast, primary screen, luminescence, uHTS | S. cerevisiae tim23-1 growth, BacTiter-Glo luminescence, 24 h | inhibition, % at 20 µM | 330,000 compounds, 1.3% hits;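 active = growth inhibition of the mutant yeast at or above 50%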;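 also: temperature-sensitive mutant grown at 25 °C; plate controls were DMSO-treated mutant yeast for no effect and medium wells lacking yeast for full effect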
tim10-1 confirm: growth inhibitors of tim10-1 mutant yeast, confirmation, single concentration, luminescence, S. cerevisiae; shares compounds with tim10-1 inh; S. cerevisiae tim10-1 ts strain growth, BacTiter-Glo, 24 h; inhibition, % at 20 µM; 7,400 compounds, 56% hits; AID 463213, 2010;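 active = inhibition of yeast growth at or above a set limit in either of two repeat tests at 20 µM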;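 also: tim10-1 mutant grown at permissive 25 °C to find synthetic lethal compounds; 0% = DMSO yeast wells and 100% = medium wells without yeast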
TIM10 conf: growth inhibitors of wild-type TIM10 yeast, confirmation, counter-screen for tim10-1 synthetic lethality project, single concentration, luminescence, S. cerevisiae. 4,600 compounds, 63% hits. AID 463215, 2010. S. cerevisiae tim10 strain growth, BacTiter-Glo luminescence, 24 h. shares compounds with TIM10 inh. inhibition, % at 10 µM;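 active = inhibition of yeast growth at or above a set limit in either of two replicates at 10 µM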;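 also: this counterscreen used the strain with wild-type TIM10; 0% = yeast with DMSO and 100% = medium wells lacking yeast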
tim23-1 conf: tim23-1 mutant yeast growth inhibitors, confirmation, luminescence, single concentration; AID 463218, 2010; shares compounds with tim23-1 inh; S. cerevisiae tim23-1 growth, BacTiter-Glo luminescence, 24 h; 4,400 compounds, 83% hits; inhibition, % at 20 µM;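 active = inhibition above about 39% in either of two replicate wells at 20 µM, limit read from the data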;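 also: temperature-sensitive tim23-1 mutant grown at 25 °C; 0% = DMSO wells with yeast and 100% = medium wells without yeast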
The depositor's hits bear a star.

Screening O=C(NC1CCCCC1)C(c1ccncc1)N(Cc1ccc(F)cc1)C(=O)c1ccccn1 (stereo not drawn) returned PfHsp90 yeast 2 -9, TIM10 inh -13, SKKanGAS inh 0, tim10-1 inh 2 and tim23-1 inh 4.
For O=C(O)c1ccc(S(=O)(=O)/N=C2\C=C(Nc3ccccc3F)C(=O)c3ccccc32)cc1 the results were PfHsp90 yeast 2 24, TIM10 inh 74*, SKKanGAS inh 88*, tim10-1 inh 79*, tim23-1 inh 81*, tim10-1 confirm 84*, TIM10 conf 74* and tim23-1 conf 89*.
For CCN(Cc1ccccc1)C(c1ccccn1)c1nnnn1C(C)(C)CC (stereo not drawn) the results were PfHsp90 yeast 2 -1, TIM10 inh 52*, SKKanGAS inh -3, tim10-1 inh 42*, tim23-1 inh 66*, tim10-1 confirm 47*, TIM10 conf 51* and tim23-1 conf 55*.
COc1ccc(-c2cn3c(C)c(C(=O)Nc4ccncc4)sc3n2)cc1 was read as PfHsp90 yeast 2 12, TIM10 inh 1, SKKanGAS inh -2, tim10-1 inh 6 and tim23-1 inh 9.
N/C(=N\OC(=O)CCc1ccccc1)c1ccccc1Cl was read as PfHsp90 yeast 2 -7, TIM10 inh 47*, SKKanGAS inh 8, tim10-1 inh 64*, tim23-1 inh 56*, tim10-1 confirm 60*, TIM10 conf 42* and tim23-1 conf 48*.
For O=c1[nH][nH]c(=O)c2nc(Nc3ccccc3)ncc12 the results were PfHsp90 yeast 2 -4.
`CC(Cc1cccs1)NC(=O)Nc1ccc(Cl)c(Cl)c1` (stereo not drawn) gave PfHsp90 yeast 2 -10, TIM10 inh 59*, SKKanGAS inh 28, tim10-1 inh 47*, tim23-1 inh 52*, tim10-1 confirm 52*, TIM10 conf 62* and tim23-1 conf 54*.
Oc1c(Br)cc(Br)cc1C=Nc1cccc2ncccc12 was read as PfHsp90 yeast 2 -5, TIM10 inh -5, SKKanGAS inh 24, tim10-1 inh 55*, tim23-1 inh 83*, tim10-1 confirm 41* and tim23-1 conf 86*.
For NS(=O)(=O)c1ccc(NC(=O)COC(=O)Cc2c[nH]c3ccccc23)cc1 the results were PfHsp90 yeast 2 2, TIM10 inh -3, tim10-1 inh 13 and tim23-1 inh 7.
`O=C1/C(=C/c2cccc(F)c2)Oc2cc(O)ccc21` gave PfHsp90 yeast 2 22, TIM10 inh 24, SKKanGAS inh 1, tim10-1 inh 52*, tim23-1 inh 52*, tim10-1 confirm 39* and tim23-1 conf 71*.
Screening Cc1cn(C2CCCCO2)c(=O)[nH]c1=O (stereo not drawn) returned PfHsp90 yeast 2 -11.
O=C1/C(=C/c2cccnc2)SC(=S)N1NS(=O)(=O)c1ccccc1 was read as PfHsp90 yeast 2 -21, TIM10 inh -1, SKKanGAS inh 1, tim10-1 inh 8 and tim23-1 inh 14.
`O=C(Cc1ccccc1)N/N=C/c1ccc([N+](=O)[O-])s1` gave PfHsp90 yeast 2 -6, TIM10 inh 37, SKKanGAS inh 10, tim10-1 inh -13 and tim23-1 inh -12.
`CC1CCN(C(=O)c2ccc3c(c2)NC(=O)/C(=C/c2ccccc2)S3)CC1` gave PfHsp90 yeast 2 -17, TIM10 inh -7, SKKanGAS inh 76*, tim10-1 inh 42*, tim23-1 inh 50*, tim10-1 confirm 1 and tim23-1 conf 47*.
CCCCn1c(NC(=O)c2ccccc2)c(C#N)c2nc3ccccc3nc21 was read as PfHsp90 yeast 2 4.
Screening N/C(Cc1ccc(Cl)c(Cl)c1)=N\OC(=O)c1cccs1 returned PfHsp90 yeast 2 104*, TIM10 inh 86*, SKKanGAS inh 7, tim10-1 inh 56*, tim23-1 inh 62*, tim10-1 confirm -4, TIM10 conf 84* and tim23-1 conf 42*.
Screening CCN(CC)C(=O)c1nc[nH]c1C(=O)N1CCC(C)CC1 returned PfHsp90 yeast 2 -4, TIM10 inh 6, tim10-1 inh -6 and tim23-1 inh -5.
O=C(C[C@H]1C/C=C\CC[C@@H](Cc2ccc(F)cc2)C(=O)OC[C@H]2CCCN2C1=O)NCCO was read as PfHsp90 yeast 2 10, TIM10 inh -1, tim10-1 inh -2 and tim23-1 inh -3.
`Cc1ccc(Nc2nc(-c3c(C)nc4ccccn34)cs2)cc1` gave PfHsp90 yeast 2 -16, TIM10 inh 58*, SKKanGAS inh -6, tim10-1 inh 51*, tim23-1 inh 54*, tim10-1 confirm 32*, TIM10 conf 58* and tim23-1 conf 43*.
Screening COC(=O)C1=C(C)N(c2ccc(Cl)c(Cl)c2)C(=O)C1 returned PfHsp90 yeast 2 -15, TIM10 inh 43*, SKKanGAS inh -1, tim10-1 inh 46*, tim23-1 inh 59*, tim10-1 confirm 47*, TIM10 conf 39* and tim23-1 conf 50*.
Screening COc1ccc(O)c(-c2cn[nH]c2-c2cccs2)c1 returned TIM10 inh 4, SKKanGAS inh -2, tim10-1 inh 4 and tim23-1 inh 4.
O=C(Nc1scc(-c2ccc(Br)cc2)c1C(=O)O)c1ccccc1F was read as PfHsp90 yeast 2 19, TIM10 inh 74*, SKKanGAS inh 78*, tim10-1 inh 74*, tim23-1 inh 88*, tim10-1 confirm 82*, TIM10 conf 91* and tim23-1 conf 89*.
`COc1cccc2cc(C(=O)CS(=O)(=O)c3ccc(C(C)(C)C)cc3)c(=O)oc12` gave PfHsp90 yeast 2 5, TIM10 inh 31, SKKanGAS inh 0, tim10-1 inh 48*, tim23-1 inh 52*, tim10-1 confirm 17 and tim23-1 conf 54*.

High-throughput results: PubChem BioAssay, several laboratories
